Measured values from PubChem BioAssay (EPA / NIEHS).
Records with an inconclusive call do not appear. The source made the active and inactive calls. Rule for the calls: active = hit-call score of the fitted dose curve at least 0.9, where 1 is the maximum; inconclusive = response in the unintended direction; inactive = score below 0.9.

tested on: not listed separately; experiment: ATG_M_19_TRANS: Attagene TRANS-FACTORIAL HepG2 Assay for M19 Transcription Factor (Internal Marker) (AID 2282974); conditions: HepG2 Attagene TRANS-FACTORIAL M19 internal marker reporter
How it was run: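 HepG2 cells transiently transfected with multiple GAL4-UAS reporter transcription units were exposed to chemicals for 24 h. Reporter mRNA was read by RT-PCR, 6-FAM primer extension, HpaI digestion and capillary electrophoresis; gain of signal fitted relative to DMSO.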

Question: Which outcome does the source give for CCCCCCCCOC(=O)c1ccc(C(=O)OCCCCCCCC)c(C(=O)OCCCCCCCC)c1 here?
Answer: inactive

Question: Which outcome does the source give for CC(C)COC(=O)c1ccccc1C(=O)OCC(C)C here?
Answer: inactive

Question: For ClCCOCCCl, which outcome is on record?
Answer: inactive

Question: For CCCCOC(=O)c1ccccc1C(=O)OCc1ccccc1, which outcome is on record?
Answer: inactive

Question: Which outcome does the source give for O=C(Nc1ccccc1)c1ccccc1I here?
Answer: inactive

Question: With C[C@]12C=CC3=C4CCC(=O)C=C4CC[C@H]3[C@@H]1CC[C@@H]2O as the compound, how does the outcome read?
Answer: inactive

Question: Which outcome does the source give for CN(C)[C@@H]1C(=O)C(C(N)=O)=C(O)[C@@]2(O)C(=O)C3=C(O)c4c(O)cccc4[C@@](C)(O)[C@H]3C[C@@H]12 here?
Answer: inactive

Question: For Cc1ccc(N)cc1, which outcome is on record?
Answer: inactive

Question: With COP(=S)(OC)SCN1C(=O)c2ccccc2C1=O as the compound, how does the outcome read?
Answer: inactive

Question: For Cn1cc(-c2ccccc2)c(=O)c(-c2cccc(C(F)(F)F)c2)c1, which outcome is on record?
Answer: inactive

Question: With CCC(C)c1ccc(O)cc1 (configuration not stated) as the compound, how does the outcome read?
Answer: inactive

Question: Which outcome does the source give for C[N+](C)(C)CC1CO1 (configuration not stated) here?
Answer: inactive

tested on: not listed separately; experiment: ATG_GAL4_TRANS: Attagene TRANS-FACTORIAL HepG2 Assay for GAL4 (Internal Marker) (AID 2282976); conditions: HepG2 Attagene TRANS GAL4 internal marker reporter
How it was run: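 In transfected human HepG2 liver cells dosed 24 h, GAL4 reporter mRNA serves as a baseline marker. Detection by RT-PCR with fluorescent capillary electrophoresis, activity fitted upward relative to DMSO.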

Question: For N#CC(Br)Br, which outcome is on record?
Answer: inactive

Question: With CCCCOC(=O)c1ccccc1C(=O)OCc1ccccc1 as the compound, how does the outcome read?
Answer: inactive

Question: With [As]#[In] as the compound, how does the outcome read?
Answer: inactive

Question: For Cn1cc(-c2ccccc2)c(=O)c(-c2cccc(C(F)(F)F)c2)c1, which outcome is on record?
Answer: inactive

Question: With CCC(C)c1ccc(O)cc1 (configuration not stated) as the compound, how does the outcome read?
Answer: inactive

biological target: Bile acid receptor (Homo sapiens) (UniProt Q96RI1); experiment: ATG_FXR_TRANS: Attagene TRANS-FACTORIAL HepG2 Assay for Farnesoid X Receptor (FXR) (AID 2282979); conditions: HepG2 Attagene TRANS FXR-GAL4 reporter transcription;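 note: hits raise reporter mRNA above DMSO so AC50 marks FXR activation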
Sequence (Q96RI1 whole entry, looked up, the tested form may be a part): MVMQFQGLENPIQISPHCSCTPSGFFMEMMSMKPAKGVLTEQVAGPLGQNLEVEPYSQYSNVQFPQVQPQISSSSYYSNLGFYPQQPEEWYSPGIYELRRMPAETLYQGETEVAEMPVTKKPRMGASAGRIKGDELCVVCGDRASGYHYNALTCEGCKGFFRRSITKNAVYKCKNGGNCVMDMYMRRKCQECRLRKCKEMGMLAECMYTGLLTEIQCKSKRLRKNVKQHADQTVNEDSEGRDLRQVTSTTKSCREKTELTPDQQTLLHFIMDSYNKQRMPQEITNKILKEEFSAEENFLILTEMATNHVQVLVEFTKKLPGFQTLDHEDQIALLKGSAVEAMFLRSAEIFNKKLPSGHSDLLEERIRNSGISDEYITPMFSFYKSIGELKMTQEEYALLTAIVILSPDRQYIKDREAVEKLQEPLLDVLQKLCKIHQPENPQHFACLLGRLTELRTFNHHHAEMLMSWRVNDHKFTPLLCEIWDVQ
How it was run: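 Reporter transcripts from transfected HepG2 cells were measured 24 h after dosing, using RT-PCR with capillary electrophoresis of 6-FAM-labelled fragments. The read-out reflects activity of exogenous FXR-Gal4 chimera on GAL4-UAS units, with induction relative to DMSO.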

Question: Which outcome does the source give for CC(C)COC(=O)c1ccccc1C(=O)OCC(C)C here?
Answer: inactive

Question: Which outcome does the source give for N#CC(Br)Br here?
Answer: inactive

Question: Which outcome does the source give for ClCCOCCCl here?
Answer: inactive

Question: With C[C@]12C=CC3=C4CCC(=O)C=C4CC[C@H]3[C@@H]1CC[C@@H]2O as the compound, how does the outcome read?
Answer: inactive

Question: With CN(C)[C@@H]1C(=O)C(C(N)=O)=C(O)[C@@]2(O)C(=O)C3=C(O)c4c(O)cccc4[C@@](C)(O)[C@H]3C[C@@H]12 as the compound, how does the outcome read?
Answer: inactive

Question: Which outcome does the source give for COP(=S)(OC)SCN1C(=O)c2ccccc2C1=O here?
Answer: inactive

Question: For CC(C)(OOC(C)(C)c1ccccc1)c1ccccc1, which outcome is on record?
Answer: inactive

Question: Which outcome does the source give for CCC(C)c1ccc(O)cc1 (configuration not stated) here?
Answer: inactive

biological target: Oxysterols receptor LXR-alpha (Homo sapiens) (UniProt Q13133); experiment: ATG_LXRa_TRANS: Attagene TRANS-FACTORIAL HepG2 Assay for human Liver X Receptor alpha (LXRa) (AID 2282980); conditions: HepG2 Attagene TRANS reporter, LXRa transactivation
Sequence (Q13133 whole entry, looked up, the tested form may be a part): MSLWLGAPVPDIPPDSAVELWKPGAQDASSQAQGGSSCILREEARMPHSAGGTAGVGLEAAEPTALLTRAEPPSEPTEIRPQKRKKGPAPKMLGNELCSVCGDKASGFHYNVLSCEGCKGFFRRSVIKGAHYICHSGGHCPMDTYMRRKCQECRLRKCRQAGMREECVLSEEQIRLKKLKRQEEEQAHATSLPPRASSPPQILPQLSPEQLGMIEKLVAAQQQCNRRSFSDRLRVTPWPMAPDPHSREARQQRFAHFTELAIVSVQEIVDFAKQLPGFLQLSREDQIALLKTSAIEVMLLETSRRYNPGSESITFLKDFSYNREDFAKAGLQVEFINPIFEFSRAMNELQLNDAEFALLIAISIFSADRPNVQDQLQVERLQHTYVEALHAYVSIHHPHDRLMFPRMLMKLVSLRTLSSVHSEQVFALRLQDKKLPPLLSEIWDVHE
How it was run: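 Chemical-induced reporter mRNA measured by RT-PCR with fluorescent labelling and capillary electrophoresis after 24 h dosing of transiently transfected HepG2 cells expressing exogenous NR-Gal4 chimeras; increases scored against DMSO baseline.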

Question: With CCCCCCCCOC(=O)c1ccc(C(=O)OCCCCCCCC)c(C(=O)OCCCCCCCC)c1 as the compound, how does the outcome read?
Answer: inactive

Question: With CO[C@@H]1[C@H](OC(=O)NC(=O)CCl)CC[C@]2(CO2)[C@H]1[C@@]1(C)O[C@@H]1CC=C(C)C as the compound, how does the outcome read?
Answer: inactive

Question: For O=C(O)C1C2CCC(O2)C1C(=O)O (configuration not stated), which outcome is on record?
Answer: inactive

Question: With CCCCCCCCCCCCCN1CC(C)OC(C)C1 (configuration not stated) as the compound, how does the outcome read?
Answer: inactive

Question: For N#CC(Br)Br, which outcome is on record?
Answer: inactive

Question: For C=CCc1ccc2c(c1)OCO2, which outcome is on record?
Answer: inactive

Question: With CCCCOC(=O)c1ccccc1C(=O)OCc1ccccc1 as the compound, how does the outcome read?
Answer: inactive

Question: With C[C@]12C=CC3=C4CCC(=O)C=C4CC[C@H]3[C@@H]1CC[C@@H]2O as the compound, how does the outcome read?
Answer: inactive

Question: With CN(C)[C@@H]1C(=O)C(C(N)=O)=C(O)[C@@]2(O)C(=O)C3=C(O)c4c(O)cccc4[C@@](C)(O)[C@H]3C[C@@H]12 as the compound, how does the outcome read?
Answer: inactive

Question: Which outcome does the source give for CC(C)(OOC(C)(C)c1ccccc1)c1ccccc1 here?
Answer: inactive

Question: For Nc1ccc(Oc2ccc(N)cc2)cc1, which outcome is on record?
Answer: inactive

Question: Which outcome does the source give for CCN(CC)N=O here?
Answer: inactive
